Source: PubChem BioAssay
Most compounds without a hit are left out; they make up all but 2.3% or so of the library.
Tau fibril ThT: blocks human tau fibril formation measured by thioflavin T; Potency, µM (top dose mostly 57.4 µM), inactives show at the highest dose activity, negative = inhibition, actives largely listed as inhibitors; recombinant tau K18 P301L, heparin-induced fibrillization, ThT fluorescence; 270,000 compounds, 2.1% hits; AID 1460; also: potency is read from the fitted curve at half-maximal effect; nearly all actives have a fitted effect of over 55% in size
Target sequence (P10636 561-689 P618L limits assumed): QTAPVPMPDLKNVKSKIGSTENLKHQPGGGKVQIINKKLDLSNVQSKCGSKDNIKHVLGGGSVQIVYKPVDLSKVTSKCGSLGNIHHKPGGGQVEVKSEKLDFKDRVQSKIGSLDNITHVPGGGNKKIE
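Heparin-induced (20 uM) aggregation of recombinant human K18 P301L tau, 15 uM unlabeled with 0.24 uM labeled, pH 7 acetate buffer, 6 hr at 37 C with compound. Fibrils quantified by 30 uM ThT fluorescence after 1 hr ambient incubation.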
USP1 inh: blocks the human USP1/UAF1 deubiquitinase complex | O94782 | Potency, µM (highest dose often 57.1 µM), without a hit: at the highest dose activity change, negative = inhibition, usual class: inhibitors | recombinant USP1/UAF1, Ub-Rhodamine cleavage fluorescence | AID 743255 | 390,000 compounds, 0.23% hits; also: potency is read from the fitted curve at half-maximal effect; nearly all actives have a fitted effect of over 60% in size
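1 nM enzyme complex + cpd, 15 min RT; start with Ub-Rho 150nM final; kinetic fluorescence ex 480/em 540, 6 reads q60 s. Buffer 50mM HEPES pH 7.8, 0.5mM EDTA, 0.1 mg/ml BSA, 1mM TCEP, 0.01% Tween-20.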
Tau fluor counter: counter-screen for tau fibril formation inhibitors. tau K18 P301L (four-repeat tau fragment) Alexa594 fluorescence, heparin fibrillization. AID 1463. 280,000 compounds, 0.93% hits. Potency, µM (doses to about 57.7 µM), without a hit: at the top dose activity change, negative = decrease; also: potency is read from the fitted curve at half-maximal effect; nearly all actives have a fitted effect of over 55% in size
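Human K18 P301L tau (15 uM unlabeled plus 0.24 uM Alexa 594-labeled, final) in 100 mM sodium acetate pH 7 was mixed with compound and 20 uM heparin and incubated 6 hr at 37 C.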
Tau fibril FP: tau fibrillization inhibition (FP); P10636; K18 P301L tau heparin fibrillization, Alexa594 FP, 6 h; Potency, µM (top dose mostly 57.7 µM), for the others: at the top dose activity, negative = inhibition, hits mostly inhibitors; 280,000 compounds, 0.39% hits; AID 1468; also: potency is read from the fitted curve at half-maximal effect; nearly all actives have a fitted effect of over 55% in size
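Quantitative HTS format: compounds meet 15 uM recombinant K18 P301L tau and Alexa 594-tau tracer in 100 mM sodium acetate pH 7; 20 uM heparin triggers fibrillization at 37 C over 6 hr; FP gives the signal.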
FBPA coupling cs: coupling enzyme interference in Giardia aldolase counter-screen | activity change, negative = inhibition, % at 58.2 µM, hits read low | coupling enzyme system counterscreen, AmpLite Red fluorescence | 290,000 compounds, 0.67% hits; in the data active = activity change below about -30%
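Fluorescence at 525 nm excitation and 598 nm emission measured inhibition of the coupled detection system without aldolase. Compounds (at 57.5 uM final) were preincubated 10 min at room temperature with coupling enzyme reagent before a 20 min substrate/AmpLite Red step.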
Starred values were filed as active, the others as inactive; ? = inconclusive; . = not tested or not shown; [ ] = dose if it differs, or a comment. Unless noted, calls follow the shape of the dose curve; as a rule, active = well fitted curve in the direction sought with a large enough effect; inconclusive = small, poorly fitted or top-dose-only effect, or another doubt; inactive = no such curve, though single readings can be large; an effect the other way counts as inactive or inconclusive. % is scaled to controls: 0 for no effect and ±100 for the full control effect.

SMILES | Tau fibril ThT | USP1 inh | Tau fluor counter | Tau fibril FP | FBPA coupling cs
CC(C)(C)c1ccc(-c2nc(N)nc(N)n2)cc1 | . | -9.4% | -2.9%[11.6 µM] | 0.7%[11.6 µM] | -1.7
COc1cc(/C=C/C(=O)c2ccc3c(c2)OCCO3)cc(OC)c1OC | . | -21.0% | . | . | 2.3
CCCCCCn1c(O)c(/C=C2\C=NN=C2c2ccccc2)sc1=S | 4.3% | -25.8% | 0.2% | 8.4% | -15.7
CCc1ccc2c(c1)C1(NN=C(c3ccc(C)cc3)S1)C(=O)N2 (centres undefined) | ? | -18.1% | ? | 0.8% | 0.8
N#C/C(=C\c1ccc(O)c(O)c1)C(=O)c1ccc(O)c(O)c1 | ? | ? | -25.1% | 0.2% | .
COc1ccc(-c2[nH]c(-c3cc(OC)c4c(c3)OCO4)nc2-c2ccccc2)cc1 | ? | -11.6% | 12.6µM*[quencher] | ? | -2.1
CCOC(=O)c1cccc(NC(=O)N2CC=C(c3c[nH]c4ccccc34)CC2)c1 | ? | ? | 12.6µM*[quencher] | -6.4% | .
COc1cc(OC)cc(N2C(=O)N(CC(=O)c3ccc(F)cc3)c3ccccc3S2(=O)=O)c1 | 8.4% | -6.0% | -12.2% | ? | .
COc1ccc2c(c1)CC/C(=C\C=C\c1ccccc1OC)C2=O | 7.1% | ? | 9.2% | 6.2% | -40.3*
Cc1cccc(Nc2nc(-c3ccccc3)nc3ccccc23)c1 | -8.5% | -12.5% | 6.31µM*[quencher] | 8.91µM* | .
Cc1nc(-c2cccc(NC(=O)Nc3ccc([N+](=O)[O-])cc3)c2)no1 | ? | -24.1% | 8.91µM*[quencher] | 12.6µM* | .
O=C(/C=C/c1ccc(O)c(O)c1)c1ccc(O)cc1O | . | . | . | . | -0.5
COc1ccc(/C=C/C(=O)c2ccccn2)cc1 | 20µM* | ? | -21.6% | -14.6% | -27.9
CCN(CC)c1ccc(/C=c2/sc3nnc(-c4ccccc4C)n3c2=O)cc1 | ? | ? | -10.4% | 5.4% | 2.6
C=CCOc1c(Br)cc(CNc2ccc(NC(=O)C(C)C)c(OC)c2)cc1OCC | ? | -23.4% | ? | -2.6% | -49.7*
Cc1cccc(NC(=O)C(=O)c2cc(C)n(-c3ccccc3)c2C)c1C | -4.1% | -7.7% | -10.9% | -3.3% | .
COc1ccc(OC)c(/C=C2\NC(=O)NC2=O)c1 | . | -12.7% | . | . | 0.3
CC(=O)n1nc(-c2cccnc2)nc1NCc1ccc(F)cc1 | -8.0% | -11.6% | -7.1% | -5.7% | .
COC(=O)c1cc(NC(=O)c2cc(-c3ccc(C(F)(F)F)cc3)oc2C(F)(F)F)ccc1N1CCOCC1 | . | -21.5% | 1µM*[quencher] | 8.2% | -7.4
OCC[n+]1ccc(/C=C/c2c[nH]c3ccccc23)cc1 | ? | 28.2µM* | -19.1% | -7.5% | -48.1*
CCOc1ccc(NC(=O)N2CCC(CN3CCc4ccccc4C3)CC2)cc1 | -10.3% | -3.4% | -7.0% | 4.3% | .
O=C(NC(=S)Nc1ccccc1)c1ccc(Br)o1 | -7.4% | -24.0% | -8.1% | -5.4% | -1.0
Nc1cccc(N2C(=O)c3cccc4c(N)ccc(c34)C2=O)c1 | . | 28.2µM* | . | . | -1.6
COc1ccc(Nc2nc(-c3cccc([N+](=O)[O-])c3)nc3ccccc23)c(OC)c1 | -3.6% | -3.3% | ? | ? | -1.2
Cc1ccc(NCC(=O)N=Nc2c(O)[nH]c3ccc([N+](=O)[O-])cc23)cc1 | 15.8µM* | -8.8% | 25.1µM*[quencher] | 2.9% | -31.1*
N#C/C(=N/Nc1ccc([N+](=O)[O-])cc1)C(=N)N1CCCCC1 | 10µM* | -9.3% | -28.9% | 0.2% | -10.1
CN(C)/C=C1/C=C(c2ccccc2)OC1=O | 39.8µM* | -10.0% | -23.0% | ? | -0.6
Nc1ccc(S(N)(=O)=O)cc1 | -1.7% | 15.2% | -7.5% | -2.7% | 0.1
O=C(O)c1cc(=O)c2cc(Cl)ccc2[nH]1 | . | . | . | . | 6.7
